Among the data in PubChem BioAssay AID463173 (ICCB-Longwood Screening Facility, Harvard Medical School, 2010) are survival values, retold here.

The campaign covered roughly 52,000 compounds. About 1,700 (3.3%) were called active. The list comes from a sample in which actives are over-represented; it also holds similar structures and randomly drawn compounds. Unmarked numbers belong to inactive results. No stated cut-off is given here; in the data, active means survival mostly below about 52% (no sharp cut-off); inactive means mostly above about 56%.

The test has as its system Wild type. As to the kind of experiment: growth inhibition of S. aureus wild type versus tarO mutant, primary screen, teichoic acid synthesis inhibitors, RN4220, OD600 (AID 463173). The settings on record: S. aureus RN4220 wild type/DeltatarO growth, OD600, 18 h, stronger effect = lower value, screened at 18.75 µg/mL (by protocol).
As for `CCOC(=O)c1c(S(=O)(=O)N2CCCC(C(=O)N3CCN(c4cc(C)ccc4C)CC3)C2)c(C)n(C)c1C` (stereo not drawn), the survival is 72%. `N#Cc1c(NC(=O)c2ccco2)sc2c1CCCC2`: the survival is 104%. On to `Cn1ccc2cc(S(=O)(=O)N3CCN(C(=O)Nc4cccc(F)c4)CC3)ccc21`, for which the survival was 74%.

`CC(C)Cn1c(=O)c2ccccc2n2c(CCC(=O)N3CCN(c4ccccc4)CC3)nnc12`: the survival was 127%. As for `COC(=O)c1ccc2c(c1)N(CC(=O)Nc1cccc(C(F)(F)F)c1)C(=O)c1ccccc1S2`, the figure is 77%.

Turning to `Cc1c(C(=O)Nc2ccccc2Br)oc2ccc(S(=O)(=O)N3CCOCC3)cc12`, the survival is 113%.

In the case of `COc1cc(OC)cc(-c2nc(-c3ccc4c(c3)[nH]c(=O)n4C)no2)c1`, the survival was 73%. As for `Cc1cc(C)c(Cn2c3ccccc3c3cnn(CC(=O)N4CCCCCC4)c(=O)c32)c(C)c1`, the figure is 1% (active). With `Cc1ccc(C)c(N2CCN(c3nc4ccc(C(=O)c5ccccc5)cc4n4cnnc34)CC2)c1`, the survival is 100%.

As to `COc1ccc(-c2n[nH]c3c2C(c2ccc(O)cc2)N(c2ccc(Br)cc2)C3=O)cc1` (stereo not drawn), the survival was 11% (active). Turning to `COc1ccccc1OC(C)C(=O)N1CCN(CCc2ccccn2)CC1` (stereo not drawn), the survival is 82%. In the case of `O=C(NC1CCCCCC1)c1cc2c(Cl)nc3ccccc3c2s1`, the survival is 123%. For `CCc1ccc(OCCCn2c(-c3ccc(Cl)cc3)nc3ccccc3c2=O)cc1`, the survival is 52%. As for `Cc1ccc(-c2cc3ncc4c(n3n2)-c2cc(Cl)ccc2OC4)cc1`, the figure is 97%; as for `Cc1cc(C)cc(NC(=O)CN2C(=O)c3ccccc3Sc3ccc(C(=O)N4CCOCC4)cc32)c1`, 69%; as for `COc1ccc(OCC(O)Cn2c(C(C)C)nc3ccccc32)cc1` (stereo not drawn), 107%.

On to `CCC(C)NC(=O)CSc1nc(-c2ccc(F)cc2)cc(C(F)(F)F)n1` (stereo not drawn), for which the survival was 81%. For the compound `COc1cccc(CNC(=O)c2ccc3oc(=O)n(Cc4ccccc4)c3c2)c1`, the survival was -3% (active). To `O=S(=O)(c1ccc(Br)cc1)c1nnn2c1nc(NCc1ccc3c(c1)OCO3)c1sccc12` belongs 90%; to `O=C(c1ccc2c(Cl)c3c(nc2c1)CCCC3)N1CCN(c2ccccc2F)CC1`, 0% (active). For `Cc1cc2oc(C(=O)Nc3ccc(S(=O)(=O)N4CCCCCC4)cc3)cc(=O)c2cc1C`, the survival is 80%.

With `COc1ccc(NC(=O)[C@H](Cc2ccccc2)N2Cc3ccccc3C2=O)cc1OC`, the survival is 94%. On to `CC(C)OC(=O)C1=C(N)OC2=C(C(=O)CCC2)C1c1ccccc1F` (stereo not drawn), for which the survival is 114%. With `CCOc1ccc(-c2nc(-c3ccccc3)c(-c3ccccc3)[nH]2)cc1OCC`, the survival is 163%. `COC(=O)c1sccc1S(=O)(=O)N(CC(=O)Nc1cccc(C)c1C)c1ccc(C)c(C)c1`: the survival is 69%. On to `COc1cccc(CC(=O)Nc2ccc(-c3nc4ccccc4s3)cc2)c1`, for which the survival is -3% (active). As to `COc1ccc(-n2ccnc(NCc3cccs3)c2=O)cc1OC`, the survival was 80%.

As for `CCCCSc1nnc2c(n1)OC(c1ccc(Br)s1)Nc1ccccc1-2` (stereo not drawn), the survival was 9% (active). To `CCCCOC(=O)c1ccc(NC(=O)c2cc(=O)c3ccccc3o2)cc1` belongs 93%; to `Cc1cccc(N2CCN(C(c3ccccc3)c3nnc(-c4ccccc4Cl)o3)CC2)c1C` (stereo not drawn), 52%. As for `Cc1cc(C)n(-c2nc3ccccc3nc2Nc2ccc(Cl)c(Cl)c2)n1`, the figure is 1% (active); as for `Cc1ccc(NC(=O)N(Cc2cn(C)c3ccccc23)C2CCCCC2)cc1C`, -1% (active). On to `O=C(CCSCc1ccccc1Cl)NCc1ccc(F)cc1Cl`, for which the survival is 0% (active).

As to `O=C(NCc1ccc2c(c1)OCO2)C1CCN(c2ccc(S(=O)(=O)N3CCCC3)cc2)CC1`, the survival is 101%.

As to `CCOc1ccc(-c2nonc2NC(=O)c2oc3c(C)c(C)ccc3c2C)cc1OCC`, the survival is 82%. As for `COc1ccc(N(Cc2cccs2)C(=O)COc2cccc(C)c2C)cc1`, the survival is 12% (active). As for `Cc1ccccc1Cc1c(C)nc2c(-c3ccccc3)c(C)[nH]n2c1=O`, the figure is -13% (active). `Cc1ccc(C(=O)N2CCN(c3ccccc3)CC2)cc1NC(=O)c1nsc2ccccc12`: the survival was 73%. Turning to `C/C(=N\Nc1nc2sc3c(c2c2ncnn12)CC(C)(C)OC3)C(=O)O`, the survival was 102%. For the compound `CC(Oc1ccccc1)C(=O)Nc1ccc(C(=O)OCc2cc(=O)n3ccsc3n2)cc1` (stereo not drawn), the survival was 72%. To `Cc1ccc(S(=O)(=O)N2CCN(Cc3ccc4c(c3)OCO4)CC2)cc1` belongs 64%; to `CCOC(=O)C1CCN(S(=O)(=O)c2cc(-c3onc(C)c3C)ccc2C)CC1`, 81%; to `COc1ccc(N2CCN(C(=O)c3cc4c(=O)n(Cc5cccs5)ccc4nc3C)CC2)cc1`, 101%. Consider `CCOC(=O)c1cccc(Nc2cc(-c3ccccc3)ncn2)c1`, for which the survival is 40%.

Turning to `N#Cc1c(/N=C/c2ccc3c(c2)OCO3)oc(-c2ccccc2)c1-c1ccccc1`, the survival is 115%. To `O=C(C1CCCN(S(=O)(=O)c2ccc(Br)s2)C1)N1CCN(c2cccc(Cl)c2)CC1` (stereo not drawn) belongs 73%; to `CC1=C(C(=O)Nc2ccccc2)C(c2ccc(Br)cc2)n2nc(CCCO)nc2N1` (stereo not drawn), 79%. In the case of `Cc1cc(C)c(NC(=O)CSc2nc3ccccc3nc2N2CCCCC2)c(C)c1`, the survival was 38%. To `CCCn1c2ccccc2c2cnn(CC(=O)NCc3ccccc3Cl)c(=O)c21` belongs 120%; to `CCOC(=O)c1cccc(NC(=O)N2Cc3ccccc3Oc3ncccc32)c1`, 81%; to `CCc1ccc(C2c3c(-c4ccccc4O)n[nH]c3C(=O)N2Cc2cccnc2)cc1` (stereo not drawn), 71%. Regarding `Cn1cc(-c2cc3n(n2)CCC(=O)N3CCCC(=O)NCc2ccc(Cl)cc2)c2ccccc21`, the survival is 124%. To `COc1ccc(NC(=O)c2c(C(=O)Nc3ccccc3)sc3nc(C)cc(=O)n23)cc1` belongs 93%; to `COc1ccc(NCc2nc3ccccc3n2CCOc2ccccc2C)cc1`, 4% (active); to `CC(C)OCCCNC(=O)CN1C(=O)COc2ccc(S(=O)(=O)N3CCCCCC3)cc21`, 98%. Regarding `COC(=O)CSc1nc(-c2ccccc2)cc(C(F)(F)F)n1`, the survival is 111%.

`O=C(CCSCc1cccc(Cl)c1)N1CCN(c2ccc(Cl)cc2)CC1`: the survival was 80%. To `O=C(O)c1ccc(-c2nc3ccccc3[nH]2)cc1` belongs 106%; to `Cc1cccc(NC(=O)C2CCN(c3nnc(-n4c(C)ccc4C)s3)CC2)c1C`, 132%; to `Cc1ccc(N2CCN(S(=O)(=O)c3nnc(NC(=O)c4ccc(C(C)C)cc4)s3)CC2)cc1`, 82%.

For `CCc1ccc(NC(=O)COC(=O)CCCC2=NS(=O)(=O)c3ccccc3N2)cc1`, the survival was 129%.

Regarding `COc1ccc(CCNC(=O)c2nc(SCc3ccc(F)cc3)ncc2Cl)cc1OC`, the survival is 86%.

`COc1ccccc1CCNC(=O)C1CCN(c2nc3ccccc3nc2C(F)(F)F)CC1`: the survival was 121%.
